Assay results: the supplement of paper PMC6555819

Tested on: PPARg homodimer (NR concentration 180 nM)
Assay: PBM binding z-score (relative to random genomic background probes); higher = stronger binding; sequences stand for … in GC…GCGATTGACAGCGTAGAATGAAGG
Summary of the method: (§1)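 Probes were double-stranded and carried 34-nt variable regions with direct-repeat seeds, single-nucleotide variants, half-site ablations and random human genomic background sequences, printed on custom Agilent 4×180K protein-binding microarrays. Arrays were incubated 1 h with ligand-free nuclear receptor dimers in PBS pH 7.4, 2% milk, 0.02% Triton X-100, 1 mM DTT, 0.2 mg/mL BSA and 0.4 mg/ml salmon testes DNA. Antibodies against each partner (one per run) detected binding, and scanned fluorescence was regression-normalized. Binding z-scores use the random background probes as reference.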

Sequence | PBM binding z-score
TCTCGGAGGACAGGAAGGTCAGAGCTTTCCAGAG | 0.357
ACTATTAGTTGACTTACGGCAACCGATACGACGC | 0.496
CCGGACAGGTGAAAGGTAACTCAGTCTGGTACGC | 0.751
ATCGAAAGGTCGAAGTGAGTATAGAGAAAGGGAA | 1.21
ATATGTAGGTTATCGGCTCATTCAGTTTGCGCAT | 1.39
CCTTCTGGGCCACGAAAGGTCATTGATTCAGTGA | 5.35
CAAACTAGGTCAAGCTCAAAGTCGGTTTGTGCCA | 1.52
TTACCAAGGTGAAAGGTAGTTGATGCACGCCTTG | 0.643
CCAACTGGGCCACGAAAGGTCATTGATTCAGTGA | 3.56
AGAATGAGGTTATACGTAGATCAGGCAAGAAAGT | 0.366
CAAACCAGGTCAAGGTCAAAGTCGGTTTGTGCCA | 4.71
TCATATAGGTAAACAGGTGAAAGTCCGTAAGTTA | 1.31
CGAACGAGAGCATGAGTTGATAGCAAATGCCGAT | -0.221
ACTTACGGGTCAACGAGGTTATGGCACGCGTATA | 3.2
ATCGACAGGTCGACGAGGTGAGTATACACCGTTT | 0.58
CAAACTAGGTCACAGAGGTCAAAGTCCGTGCGTA | 5.68
CCTACTGGGCCAAAGGTCAATGATTCCAATGCTC | 4.39
GCTGCTAGGTCAAATGATGGTCAGCTAAAGCTCG | 1.73
AGAATGAGTTTATACGTAGATCAGGGAAGAAAGT | -0.608
TGAATGAGGGTATAAGATCAGGGAACGTTGCAAA | 0.497

Sequence | PBM binding z-score
CCTCGGAGGACAACAGGAGGTCAGTGCTGCCAGA | 0.702
TAGCCTAGGTCAGATCGGGCCAGTATGCGCTATA | -0.654
CCTTTCGGGTCAAGGTTATAGCACGGGTGGTACG | 2.93
GGAACGAGGGCAAAGCTGATAGCATCTGTCGACG | 0.0511
TAGCCTAGGTCATTGGGGCAGTATAGTACGCATC | 1.66
ATCTCTAGGTAAGAGTCAGTTCAGTGAAGAACGC | 1.16
AGAATGAGGTTAAGATCAGGCAAACAGAATACAT | 0.518
TTACGAAGGTGAAGGTCGTTGATCCCTCTGTAGA | 0.462
AGAATTAGGTTATTAAGATCAGGGAATTGCGGTC | 1.3
GGAACGAGGGCATTCCAGTTGATAGCATGGCGAT | 0.527
TCTTGTAGTTCAAAGGTTAAGAAAGCCGAAGCCT | 1.87
AATACAGGGTCACTAGGCCAGCGTAGGTACGAAT | 1.64
CCTACTGGGCCATCAGCTCATTGATATCAACGTT | -0.413
TAGCCTAGGTCATTCAGGGGCCAGTATTGAAAGC | 2.68
TCTTGTAGATCAAAGGTTAGGAAAGCCGAAGCCT | 1.92
GCGACTGAGGCATCAGCAGGTTACCATAACTTAA | -0.486
ACACCAAGGTGATCGTGAGGTCGTTGATACTAAC | 0.72
TAGCCTAGGTCATGGGCCAGTCTACCACGCGAAC | 1.7
CGGCAAAGTTCAACTAAGGTAACGTAAAGCACGC | 3.39
CGTCCAAGGTCAGAAAGGTCAGTGAATGCCGAGT | 3.94

Tested on: PXR:RXRa (NR concentration 270 nM, RXRa partner concentration 90 nM)
Assay: as above
Summary of the method: as §1

Sequence | PBM binding z-score
TCTCGGAGGACAGGAAGGTCAGAGCTTTCCAGAG | 1.36
ACTATTAGTTGACTTACGGCAACCGATACGACGC | -0.0445
CCGGACAGGTGAAAGGTAACTCAGTCTGGTACGC | 0.988
ATCGAAAGGTCGAAGTGAGTATAGAGAAAGGGAA | 2.16
ATATGTAGGTTATCGGCTCATTCAGTTTGCGCAT | 0.282
CCTTCTGGGCCACGAAAGGTCATTGATTCAGTGA | 5.74
CAAACTAGGTCAAGCTCAAAGTCGGTTTGTGCCA | 1.38
TTACCAAGGTGAAAGGTAGTTGATGCACGCCTTG | 0.603
CCAACTGGGCCACGAAAGGTCATTGATTCAGTGA | 5.23
AGAATGAGGTTATACGTAGATCAGGCAAGAAAGT | 1.01
CAAACCAGGTCAAGGTCAAAGTCGGTTTGTGCCA | 5.84
TCATATAGGTAAACAGGTGAAAGTCCGTAAGTTA | 0.894
CGAACGAGAGCATGAGTTGATAGCAAATGCCGAT | -0.273
ACTTACGGGTCAACGAGGTTATGGCACGCGTATA | 5.1
ATCGACAGGTCGACGAGGTGAGTATACACCGTTT | 0.461
CAAACTAGGTCACAGAGGTCAAAGTCCGTGCGTA | 6.96
CCTACTGGGCCAAAGGTCAATGATTCCAATGCTC | 4.46
GCTGCTAGGTCAAATGATGGTCAGCTAAAGCTCG | 1.82
AGAATGAGTTTATACGTAGATCAGGGAAGAAAGT | 0.81
TGAATGAGGGTATAAGATCAGGGAACGTTGCAAA | 0.178

Sequence | PBM binding z-score
CCTCGGAGGACAACAGGAGGTCAGTGCTGCCAGA | 1.78
TAGCCTAGGTCAGATCGGGCCAGTATGCGCTATA | 0.891
CCTTTCGGGTCAAGGTTATAGCACGGGTGGTACG | 3.67
GGAACGAGGGCAAAGCTGATAGCATCTGTCGACG | 0.048
TAGCCTAGGTCATTGGGGCAGTATAGTACGCATC | 1.89
ATCTCTAGGTAAGAGTCAGTTCAGTGAAGAACGC | 0.741
AGAATGAGGTTAAGATCAGGCAAACAGAATACAT | 1.33
TTACGAAGGTGAAGGTCGTTGATCCCTCTGTAGA | 1.58
AGAATTAGGTTATTAAGATCAGGGAATTGCGGTC | 0.5
GGAACGAGGGCATTCCAGTTGATAGCATGGCGAT | 2.19
TCTTGTAGTTCAAAGGTTAAGAAAGCCGAAGCCT | 4.59
AATACAGGGTCACTAGGCCAGCGTAGGTACGAAT | 3.02
CCTACTGGGCCATCAGCTCATTGATATCAACGTT | -0.673
TAGCCTAGGTCATTCAGGGGCCAGTATTGAAAGC | 2.72
TCTTGTAGATCAAAGGTTAGGAAAGCCGAAGCCT | 1.04
GCGACTGAGGCATCAGCAGGTTACCATAACTTAA | -0.397
ACACCAAGGTGATCGTGAGGTCGTTGATACTAAC | 2.98
TAGCCTAGGTCATGGGCCAGTCTACCACGCGAAC | 1.48
CGGCAAAGTTCAACTAAGGTAACGTAAAGCACGC | 5.43
CGTCCAAGGTCAGAAAGGTCAGTGAATGCCGAGT | 6.06
